Experimental data reported in PubChem BioAssay (NCATS).
Results filed as inconclusive are left out. Activity calls are given as the source filed them. Calls come from the whole dose curve; as a rule, active = well fitted cell-killing curve with a large enough effect; inconclusive = small, poorly fitted or top-dose-only effect, or effect the other way; inactive = no such curve, though single readings can be large or run the other way. Residues, ends and D or L forms follow the SMILES beside them. *: point of attachment. Cbz = O=C(OCc1ccccc1)*

Key:
[1] = Quantitative High-Throughput drug screen in 47 multiple myeloma cell lines against the NCATS MIPE library collection: OCIMY1_PLB cell viability assay (AID 1918979); note: nearly all actives have a fitted effect of over 35% in size;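 for viability: 100% = DMSO-only wells and 0% = cell-free media-only wells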
Outline: (§1)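 MIPE 4.0 approved/investigational drugs; 500 cells/well; 48 h 37 °C humidified 5% CO2; CTG luminescence readout; DMSO = 100%, media = 0% viability.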

[2] = Quantitative High-Throughput drug screen in 47 multiple myeloma cell lines against the NCATS MIPE library collection: MM1S_ATCC cell viability assay (AID 1918980); note: nearly all actives have a fitted effect of over 45% in size
Outline: as §1

[3] = Quantitative High-Throughput drug screen in 47 multiple myeloma cell lines against the NCATS MIPE library collection: MM1R_ATCC cell viability assay (AID 1918981); note: nearly all actives have a fitted effect of over 35% in size
Outline: as §1

[4] = Quantitative High-Throughput drug screen in 47 multiple myeloma cell lines against the NCATS MIPE library collection: LP1_DSMZ cell viability assay (AID 1918982); note: nearly all actives have a fitted effect of over 35% in size
Outline: as §1

[5] = Quantitative High-Throughput drug screen in 47 multiple myeloma cell lines against the NCATS MIPE library collection: KMS28PE_JCRB cell viability assay (AID 1918983); note: nearly all actives have a fitted effect of over 35% in size
Outline: as §1

[6] = Quantitative High-Throughput drug screen in 47 multiple myeloma cell lines against the NCATS MIPE library collection: KMS34_JCRB cell viability assay (AID 1918985); note: nearly all actives have a fitted effect of over 40% in size
Outline: as §1

[7] = Quantitative High-Throughput drug screen in 47 multiple myeloma cell lines against the NCATS MIPE library collection: OCIMY7_PLB cell viability assay (AID 1918987); details: OCI-MY7 myeloma viability, CellTiter-Glo ATP, 48 h; viability (% of DMSO): at 45.8 µM (top of the series); note: nearly all actives have a fitted effect of over 65% in size
Outline: as §1

[8] = Quantitative High-Throughput drug screen in 47 multiple myeloma cell lines against the NCATS MIPE library collection: OCIMY5_PLB cell viability assay (AID 1918988); note: nearly all actives have a fitted effect of over 65% in size
Outline: as §1

[9] = Quantitative High-Throughput drug screen in 47 multiple myeloma cell lines against the NCATS MIPE library collection: OPM1_PLB cell viability assay (AID 1918989); note: nearly all actives have a fitted effect of over 40% in size
Outline: as §1

[10] = Quantitative High-Throughput drug screen in 47 multiple myeloma cell lines against the NCATS MIPE library collection: U266_ATCC cell viability assay (AID 1919864); note: nearly all actives have a fitted effect of over 35% in size;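 for viability (% of DMSO control): 0% = media-only wells without cells and 100% = DMSO-only wells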
Outline: as §1

[11] = Quantitative High-Throughput drug screen in 47 multiple myeloma cell lines against the NCATS MIPE library collection: XG6_PLB cell viability assay (AID 1919865); note: nearly all actives have a fitted effect of over 40% in size
Outline: as §1

[12] = Quantitative High-Throughput drug screen in 47 multiple myeloma cell lines against the NCATS MIPE library collection: XG1_PLB cell viability assay (AID 1919866); note: nearly all actives have a fitted effect of over 35% in size
Outline: as §1

[13] = Quantitative High-Throughput drug screen in 47 multiple myeloma cell lines against the NCATS MIPE library collection: VP6_DJ cell viability assay (AID 1919867); note: nearly all actives have a fitted effect of over 40% in size;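 for viability (% of DMSO): 100% = DMSO-only wells and 0% = wells with media alone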
Outline: as §1

[14] = Quantitative High-Throughput drug screen in 47 multiple myeloma cell lines against the NCATS MIPE library collection: UTMC2_PLB cell viability assay (AID 1919868); details: CellTiter-Glo ATP luminescence, 48 h; viability (% of DMSO control): at 45.8 µM (top of the series); note: nearly all actives have a fitted effect of over 55% in size
Outline: as §1

[15] = Quantitative High-Throughput drug screen in 47 multiple myeloma cell lines against the NCATS MIPE library collection: PE2_PLB cell viability assay (AID 1919869); note: nearly all actives have a fitted effect of over 35% in size
Outline: as §1

[16] = Quantitative High-Throughput drug screen in 47 multiple myeloma cell lines against the NCATS MIPE library collection: PCM6_Riken cell viability assay (AID 1919870); note: nearly all actives have a fitted effect of over 30% in size
Outline: as §1

[17] = Quantitative High-Throughput drug screen in 47 multiple myeloma cell lines against the NCATS MIPE library collection: RPMI8226_ATCC cell viability assay (AID 1919871); note: nearly all actives have a fitted effect of over 30% in size
Outline: as §1

[18] = Quantitative High-Throughput drug screen in 47 multiple myeloma cell lines against the NCATS MIPE library collection: OPM2_DSMZ cell viability assay (AID 1919872); note: nearly all actives have a fitted effect of over 30% in size
Outline: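 qHTS of the MIPE 4.0 collection: 500 myeloma cells/well, 48 h drug exposure at 37C in 5% CO2, then CellTiter-Glo for 5 min at room temperature before luminescence reading.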

[19] = Quantitative High-Throughput drug screen in 47 multiple myeloma cell lines against the NCATS MIPE library collection: L363_DSMZ cell viability assay (AID 1918984); note: nearly all actives have a fitted effect of over 40% in size
Outline: as §1

[20] = Quantitative High-Throughput drug screen in 47 multiple myeloma cell lines against the NCATS MIPE library collection: SKMM1_PLB cell viability assay (AID 1919863); details: SKMM1 myeloma viability, CellTiter-Glo ATP, 48 h; viability: active compounds read low; note: nearly all actives have a fitted effect of over 35% in size
Outline: as §1
Potency is the fitted concentration of half-maximal effect.

CC(C=CC1=C(C)CCCC1(C)C)=CC=CC(C)=CC(=O)Nc1ccc(O)cc1
active: Potency [1] 21.5 µM | Potency [2] 48.1 µM | Potency [3] 17.1 µM | Potency [4] 17.1 µM | Potency [5] 21.5 µM | Potency [6] 17.1 µM | Potency [7] 4.29 µM | Potency [8] 9.59 µM | Potency [9] 3.4 µM | Potency [10] 38.2 µM | Potency [11] 13.6 µM | Potency [12] 15.2 µM | Potency [13] 12.1 µM | Potency [14] 15.2 µM | Potency [15] 12.1 µM | Potency [16] 13.6 µM | Potency [17] 24.1 µM | Potency [18] 17.1 µM

CCOC(=O)[C@@H](N)Cc1ccc(-c2cc(O[C@H](c3ccc(Cl)cc3-n3ccc(C)n3)C(F)(F)F)nc(N)n2)cc1
active: Potency [1] 18.7 µM | Potency [2] 2.96 µM | Potency [3] 14.8 µM | Potency [5] 20.9 µM | Potency [19] 10.5 µM | Potency [6] 16.6 µM | Potency [7] 11.8 µM | Potency [8] 18.7 µM | Potency [9] 23.5 µM | Potency [20] 23.5 µM | Potency [10] 23.5 µM | Potency [11] 16.6 µM | Potency [12] 23.5 µM | Potency [14] 20.9 µM | Potency [15] 23.5 µM | Potency [16] 18.7 µM | Potency [18] 18.7 µM

C[N+](C)([O-])CCNc1ccc(NCC[N+](C)(C)[O-])c2c1C(=O)c1c(O)ccc(O)c1C2=O
inactive: Potency [1] | Potency [4] | Potency [5] | Potency [19] | Potency [6] | Potency [13] | Potency [17] | Potency [18]
active: Potency [2] 20.9 µM | Potency [11] 13.2 µM

CC(=CC(=O)Nc1ccccc1C(=O)O)c1ccc2ccccc2c1
active: Potency [2] 8.33 µM | Potency [11] 7.43 µM | Potency [15] 23.5 µM
inactive: Potency [1] | Potency [5] | Potency [18]

CC(C)C[C@@H](C=O)NC(=O)[C@H](CC(C)C)NC(=O)[C@H](CC(C)C)NC(=O)OCc1ccccc1 (Cbz-Leu-Leu-Leu-aldehyde)
active: Potency [1] 0.332 µM | Potency [3] 0.332 µM | Potency [4] 0.662 µM | Potency [5] 0.209 µM | Potency [19] 0.118 µM | Potency [6] 0.235 µM | Potency [7] 0.296 µM | Potency [8] 0.372 µM | Potency [9] 0.296 µM | Potency [20] 1.18 µM | Potency [10] 0.166 µM | Potency [11] 0.105 µM | Potency [12] 0.148 µM | Potency [13] 0.132 µM | Potency [14] 1.18 µM | Potency [15] 0.209 µM | Potency [16] 0.332 µM | Potency [18] 0.662 µM

COc1cc(C)c(C=CC(C)=CC=CC(C)=CC(=O)O)c(C)c1C
inactive: Potency [1] | Potency [2] | Potency [4] | Potency [5] | Potency [19] | Potency [6] | viability [20] 132% | Potency [11] | Potency [12] | Potency [18]
active: Potency [17] 1.48 µM

C[C@H]1[C@@H](OC(=O)CCC(=O)O)O[C@@H]2O[C@@]3(C)CC[C@@H]4[C@H](C)CC[C@@H]1[C@@]24OO3
active: Potency [1] 14.8 µM | Potency [2] 18.7 µM | Potency [3] 14.8 µM | Potency [6] 1.32 µM | Potency [7] 0.833 µM | Potency [8] 4.69 µM | Potency [9] 2.96 µM | Potency [20] 4.69 µM | Potency [10] 16.6 µM | Potency [11] 4.69 µM | Potency [12] 10.5 µM | Potency [14] 4.69 µM | Potency [16] 5.9 µM

CCCNC(=O)[C@H]1O[C@H]1C(=O)N[C@H](C(=O)N1CCC[C@@H]1C(=O)OC)C(C)CC (stereo partly specified)
active: Potency [1] 5.9 µM | Potency [3] 2.35 µM | Potency [4] 14.8 µM | Potency [5] 7.43 µM | Potency [19] 8.33 µM | Potency [6] 4.18 µM | Potency [7] 3.32 µM | Potency [8] 2.64 µM | Potency [9] 18.7 µM | Potency [20] 20.9 µM | Potency [10] 10.5 µM | Potency [11] 8.33 µM | Potency [12] 14.8 µM | Potency [13] 16.6 µM | Potency [15] 4.18 µM | Potency [16] 16.6 µM | Potency [17] 20.9 µM | Potency [18] 11.8 µM

C=C1CCC2[C@](C)(CO)C(O)CC[C@]2(C)C1CC=C1C(=O)OCC1O (stereo partly specified)
inactive: Potency [1] | Potency [2] | Potency [4] | Potency [9] | Potency [10] | Potency [11] | Potency [12] | Potency [13] | Potency [15] | Potency [16] | Potency [18]
active: Potency [8] 42.9 µM | Potency [17] 0.0171 µM

CCS(=O)(=O)Nc1ccc2[nH]c(O)c(C(=Nc3ccc(CN4CCCCC4)cc3)c3ccccc3)c2c1
active: Potency [1] 5.9 µM | Potency [2] 0.469 µM | Potency [4] 7.43 µM | Potency [5] 1.05 µM | Potency [19] 0.0526 µM | Potency [6] 0.935 µM | Potency [7] 0.0662 µM | Potency [8] 2.09 µM | Potency [9] 0.332 µM | Potency [20] 5.9 µM | Potency [10] 5.9 µM | Potency [11] 3.32 µM | Potency [12] 1.32 µM | Potency [13] 0.59 µM | Potency [14] 0.0935 µM | Potency [15] 0.469 µM | Potency [16] 3.72 µM | Potency [17] 0.332 µM | Potency [18] 0.833 µM

CCc1cc(C(C)=NOCc2ccc(C3CCCCC3)c(C(F)(F)F)c2)ccc1CN1CC(C(=O)O)C1
active: Potency [7] 16.6 µM | Potency [9] 18.7 µM | Potency [20] 18.7 µM | Potency [13] 11.8 µM | Potency [16] 11.8 µM
inactive: Potency [1] | Potency [2] | Potency [10]
